# Reference: ChEMBL document CHEMBL1157539, “Thousands of chemical starting points for antimalarial lead identification” (Nature, 2010)
# Assays:
# Assay type in all cases: functional
# Plasmodium falciparum [1] = assay: GSK_TCMDC: Inhibition of Plasmodium falciparum 3D7 in whole red blood cells, using parasite LDH activity as an index of growth. Test compounds present at 2uM
# Plasmodium falciparum [2] = assay: GSK_TCMDC: Inhibition of Plasmodium falciparum Dd2 in whole red blood cells, using parasite LDH activity as an index of growth. Test compounds present at 2uM
# HepG2 = assay: GSK_TCMDC: Percent inhibition of human HepG2 cell line. Test compounds present at 10uM.
SMILES,Inhibition (Plasmodium falciparum [1]) [%],Inhibition (Plasmodium falciparum [2]) [%],Inhibition (HepG2) [%]
Cl.O=C(O)CCCN1CCCC(=C(c2ccccc2)c2ccccc2)C1,82,2,0
CN1CCN(Cc2nc(-c3ccc4c(Nc5ccc(Oc6ccccc6)cc5)ccnc4c3)cs2)CC1,100,99,15
CCOc1cc(C(=O)NC2CC(C)(C)NC(C)(C)C2)ccc1-c1nc2cc(Cl)ccc2[nH]1,100,64,46
CC1(C)N=C(N)N=C(Nc2ccc(Cl)cc2)N1.Cl,97,0,8
Oc1ccc2[nH]c(-c3ccc(F)cc3F)nc2c1CN1CCC(O)(c2ccccc2)CC1,96,70,16
CN(C)CCNc1cc(-c2ccc3ccccc3c2)nc2ccccc12,100,58,24
O=C(/C=C/c1ccc(Cl)c(Cl)c1)NCCCCCN1CCC(NC(=O)Nc2cccc(C(F)(F)F)c2)CC1,100,11,61
Cc1ccccc1CNc1noc(-c2sccc2Br)n1,99,88,0
Cl.N=C(NCCc1ccc(Cl)cc1)c1ccc(Cl)c(Cl)c1,100,42,43
Cl.O=c1cc(NCCCNCc2scc3c(Cl)cc(C(F)(F)F)nc23)[nH]c2ccccc12,99,21,9
O=C(O)C(F)(F)F.Oc1ccc2[nH]c(-c3cccc(F)c3)nc2c1CNCc1ccccc1,92,55,29
